Experimental data published in PubChem BioAssay AID1159580 (chemical genetic matrix, 2015).
Among all 5,500 compounds or so, about 2,000 (36%) were called active. Another 18% or so got no clear call; they are omitted. Cut-off read from the data, not from the text of the source: active = normalized growth mostly below about 0.91 (no sharp cut-off); inconclusive = no clear call, values can overlap the other calls; inactive = mostly above about 0.92. The list shows a part of the results.

Assay: chemical genetic growth profiling, strain panel (AID 1159580);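 note: tested at 20 µM; growth read once vehicle control cultures reached saturation at 30 °C; 1 = growth at the plate median or of vehicle wells; lower values mean less growth of the strain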
Conditions: growth OD

Measured: normalized growth

CCOP(=S)(OCC)SCCSCC
inactive: S. cerevisiae deletion strains, locus YAL013W, strain DEP1, active compounds read low 0.992 | S. cerevisiae deletion strains, locus YBR021W, strain FUR4, active compounds read low 1 | S. cerevisiae deletion strains, locus YBR229C, strain ROT2, active compounds read low 0.955 | S. cerevisiae deletion strains, locus YCL029C, strain bik1, active compounds read low 0.977 | S. cerevisiae deletion strains, locus YDL035C, strain GPR1, active compounds read low 0.964 | S. cerevisiae deletion strains, locus YDL074C, strain BRE1, active compounds read low 0.896 | S. cerevisiae deletion strains, locus YDL101C, strain DUN1, active compounds read low 0.977 | S. cerevisiae deletion strains, locus YDL134C, strain PPH21, active compounds read low 0.983 | S. cerevisiae deletion strains, locus YDL185W, strain tfp1, active compounds read low 0.956 | S. cerevisiae deletion strains, locus YDL192W, strain arf1, active compounds read low 0.981 | S. cerevisiae deletion strains, locus YDR101C, strain arx1, active compounds read low 0.991 | S. cerevisiae deletion strains, locus YDR150W, strain NUM1, active compounds read low 0.975 | S. cerevisiae deletion strains, locus YDR162C, strain NBP2, active compounds read low 0.967 | S. cerevisiae deletion strains, locus YDR318W, strain mcm21, active compounds read low 0.97 | S. cerevisiae deletion strains, locus YDR388W, active compounds read low 0.984 | S. cerevisiae deletion strains, locus YDR502C, strain sam2, active compounds read low 0.986 | S. cerevisiae deletion strains, locus YEL061C, strain CIN8, active compounds read low 0.983 | S. cerevisiae deletion strains, locus YER110C, active compounds read low 0.985 | S. cerevisiae deletion strains, locus YER155C, strain BEM2, active compounds read low 0.989 | S. cerevisiae deletion strains, locus YER167W, strain BCK2, active compounds read low 0.992 | S. cerevisiae deletion strains, locus YGL078C, strain dbp3, active compounds read low 0.996 | S. cerevisiae deletion strains, locus YGL086W, strain mad1, active compounds read low 0.991 | S. cerevisiae deletion strains, locus YGL248W, strain PDE1, active compounds read low 0.972 | S. cerevisiae deletion strains, locus YGR078C, strain PAC10, active compounds read low 0.965 | S. cerevisiae deletion strains, locus YGR135W, strain pre9, active compounds read low 0.982 | S. cerevisiae deletion strains, locus YGR229C, strain SMI1, active compounds read low 0.968 | S. cerevisiae deletion strains, locus YGR252W, strain gcn5, active compounds read low 0.992 | S. cerevisiae deletion strains, locus YHR030C, strain SLT2, active compounds read low 0.992 | S. cerevisiae deletion strains, locus YHR079C, strain IRE1 (second series), active compounds read low 0.997 | S. cerevisiae deletion strains, locus YHR094C, strain hxt1, active compounds read low 0.991 | S. cerevisiae deletion strains, locus YHR129C, strain ARP1, active compounds read low 0.976 | S. cerevisiae deletion strains, locus YHR200W, strain rpn10, active compounds read low 0.994 | S. cerevisiae deletion strains, locus YIL066C, strain RNR3, active compounds read low 0.977 | S. cerevisiae deletion strains, locus YIL073C, strain SPO22, active compounds read low 0.982 | S. cerevisiae deletion strains, locus YIL125W, strain kgd1, active compounds read low 0.975 | S. cerevisiae deletion strains, locus YIR030C, strain dcg1, active compounds read low 0.996 | S. cerevisiae deletion strains, locus YJL095W, strain BCK1, active compounds read low 0.97 | S. cerevisiae deletion strains, locus YJL134W, strain LCB3, active compounds read low 0.98 | S. cerevisiae deletion strains, locus YJL168C, strain set2, active compounds read low 0.992 | S. cerevisiae deletion strains, locus YJL187C, strain SWE1 (second series), active compounds read low 0.979 | S. cerevisiae deletion strains, locus YJR043C, strain POL32, active compounds read low 0.991 | S. cerevisiae deletion strains, locus YJR075W, strain HOC1, active compounds read low 0.961 | S. cerevisiae deletion strains, locus YKL009W, strain mrt4, active compounds read low 0.944 | S. cerevisiae deletion strains, locus YKL068W, active compounds read low 0.977 | S. cerevisiae deletion strains, locus YKL085W, strain MDH1 (second series), active compounds read low 0.979 | S. cerevisiae deletion strains, locus YKL085W, strain MDH1, active compounds read low 0.979 | S. cerevisiae deletion strains, locus YKL190W, strain CNB1, active compounds read low 0.964 | S. cerevisiae deletion strains, locus YKR001C, strain vps1, active compounds read low 0.976 | S. cerevisiae deletion strains, locus YLR039C, strain RIC1, active compounds read low 0.937 | S. cerevisiae deletion strains, locus YLR058C, strain SHM2, active compounds read low 0.972 | S. cerevisiae deletion strains, locus YLR102C, strain apc9, active compounds read low 0.988 | S. cerevisiae deletion strains, locus YLR262C, strain YPT6, active compounds read low 0.878 | S. cerevisiae deletion strains, locus YLR268W, strain sec22, active compounds read low 0.975 | S. cerevisiae deletion strains, locus YLR330W, strain CHS5, active compounds read low 0.974 | S. cerevisiae deletion strains, locus YLR342W, strain FKS1 (second series), active compounds read low 1.03 | S. cerevisiae deletion strains, locus YLR371W, strain rom2, active compounds read low 0.999 | S. cerevisiae deletion strains, locus YLR418C, strain cdc73, active compounds read low 0.947 | S. cerevisiae deletion strains, locus YML016C, strain PPZ1, active compounds read low 0.982 | S. cerevisiae deletion strains, locus YML032C, strain rad52, active compounds read low 0.99 | S. cerevisiae deletion strains, locus YML124C, strain tub3, active compounds read low 0.995 | S. cerevisiae deletion strains, locus YMR078C, strain ctf18, active compounds read low 0.978 | S. cerevisiae deletion strains, locus YMR223W, strain ubp8, active compounds read low 0.992 | S. cerevisiae deletion strains, locus YMR263W, strain SAP30, active compounds read low 0.975 | S. cerevisiae deletion strains, locus YMR307W, strain GAS1, active compounds read low 1.04 | S. cerevisiae deletion strains, locus YNL067W, strain RPL9B, active compounds read low 0.972 | S. cerevisiae deletion strains, locus YNL128W, strain TEP1, active compounds read low 0.945 | S. cerevisiae deletion strains, locus YNL153C, strain GIM3, active compounds read low 0.978 | S. cerevisiae deletion strains, locus YNL233W, strain BNI4, active compounds read low 0.99 | S. cerevisiae deletion strains, locus YNL250W, strain rad50, active compounds read low 0.979 | S. cerevisiae deletion strains, locus YNL271C, strain bni1, active compounds read low 0.994 | S. cerevisiae deletion strains, locus YNL298W, strain CLA4, active compounds read low 0.982 | S. cerevisiae deletion strains, locus YNL307C, strain MCK1, active compounds read low 0.993 | S. cerevisiae deletion strains, locus YNL322C, strain KRE1, active compounds read low 0.976 | S. cerevisiae deletion strains, locus YNR052C, strain pop2, active compounds read low 0.998 | S. cerevisiae deletion strains, locus YOL006C, strain TOP1, active compounds read low 0.846 | S. cerevisiae deletion strains, locus YOL012C, strain htz1 0.792 | S. cerevisiae deletion strains, locus YOL147C, strain pex11, active compounds read low 0.991 | S. cerevisiae deletion strains, locus YOR061W, strain CKA2, active compounds read low 0.96 | S. cerevisiae deletion strains, locus YOR069W, strain VPS5, active compounds read low 0.997 | S. cerevisiae deletion strains, locus YOR136W, strain idh2, active compounds read low 0.995 | S. cerevisiae deletion strains, locus YOR144C, strain elg1, active compounds read low 0.99 | S. cerevisiae deletion strains, locus YOR184W, strain ser1, active compounds read low 0.956 | S. cerevisiae deletion strains, locus YOR316C, strain cot1, active compounds read low 0.973 | S. cerevisiae deletion strains, locus YPL055C, strain LGE1, active compounds read low 0.949 | S. cerevisiae deletion strains, locus YPL241C, strain CIN2, active compounds read low 0.976 | S. cerevisiae deletion strains, locus YPR119W, strain clb2, active compounds read low 0.99 | S. cerevisiae deletion strains, locus YPR141C, strain kar3, active compounds read low 0.968 | S. cerevisiae deletion strains, locus YPR163C, strain tif3, active compounds read low 0.999 | S. cerevisiae deletion strains, locus YPR167C, strain met16, active compounds read low 0.988 | S. cerevisiae deletion strains, strain wtn01, active compounds read low 0.995 | S. cerevisiae strains, strain wild type, active compounds read low 0.979
